Whole data set: some 1,100 compounds, median “Renilla luciferase signal (cell health) relative to plate median” near 0.97, cut for the highest 2% near 1.6. Many of the other results were omitted from the sample, so the highest values are more common in it than they were.
System: HEK293T (UBE3A T485A transfected, BAR Wnt reporter)
Assay: Renilla luciferase signal (cell health) relative to plate median (fold (linear ratio)); higher = higher Renilla signal
Settings: 24 h
Procedure, shortened: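 HEK293T cells were seeded at 4500 cells/well in white 384-well plates and grown in DMEM with 10% FBS at 37°C and 5% CO2. The cells were transfected using Fugene 6 with a BAR firefly luciferase Wnt reporter, TK-Renilla and an expression plasmid, and four hours later robots added the chemicals at 0.01–100 uM for 24 h before a Dual-Glo luciferase readout. Wnt activity was taken as the firefly/Renilla ratio and cell health as raw Renilla, each median-centred per plate. Values are averages of four biological replicates.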

SMILES | Renilla luciferase signal (concentration: 0.1 uM) | Renilla luciferase signal (concentration: 1 uM) | Renilla luciferase signal (concentration: 10 uM) | Renilla luciferase signal (concentration: 100 uM) | Renilla luciferase signal (concentration: 0.01 uM)
C=CCc1cc(S(=O)(=O)c2ccc(O)c(CC=C)c2)ccc1O [4,4'-Sulfonylbis[2-(prop-2-en-1-yl)phenol]] | 1 | 1.11 | 1.34 | 0.0284 | 
COCCO [2-Methoxyethanol] | 1.02 | 0.98 | 0.983 | 1.53 | 1.12
CC1(C)NC(=O)N(c2ccc([N+](=O)[O-])c(C(F)(F)F)c2)C1=O [Nilutamide] | 1.05 | 1.09 | 0.995 | 0.268 | 
O=C([O-])c1[nH]n(-c2ccc(S(=O)(=O)[O-])cc2)c(=O)c1/N=N/c1ccc(S(=O)(=O)[O-])cc1.[Na+].[Na+].[Na+] [FD&C Yellow 5] | 1.1 | 1.15 | 1.15 | 0.999 | 
CC(C(C)N1CC(=O)NC(=O)C1)N1CC(=O)NC(=O)C1 (centres undefined) | 0.674 | 0.785 | 0.383 | 0.396 | 0.735
Cn1cnc2c1c(=O)[nH]c(=O)n2C [Theobromine] | 0.97 | 0.856 | 1.15 | 1.22 | 
C=CCCCCCCCCC(=O)O [10-Undecenoic acid] | 0.947 | 0.883 | 0.917 | 1.16 | 
Cn1c(=O)c2c(ncn2C)n(C)c1=O [Caffeine] | 0.946 | 0.966 | 0.989 | 1.67 | 1.18
CCCCOC(=O)C(C)Oc1ccc(Oc2ccc(C(F)(F)F)cn2)cc1 (centres undefined) [Fluazifop-butyl] | 0.837 | 1.04 | 0.984 | 1.81 | 1.02
CCOC(=O)C(C)Oc1ccc(Oc2nc3ccc(Cl)cc3o2)cc1 (centres undefined) [Fenoxaprop-ethyl] | 0.851 | 1.02 | 1.13 | 1.78 | 0.9
CCN(Cc1c(F)cccc1Cl)c1c([N+](=O)[O-])cc(C(F)(F)F)cc1[N+](=O)[O-] [Flumetralin] | 0.795 | 0.84 | 1 | 0.766 | 1.1
Nc1ncn([C@@H]2O[C@H](CO)[C@@H](O)[C@H]2O)c(=O)n1 [5-azacytidine] | 0.572 | 0.391 | 0.138 | 0.596 | 0.936
CCCCOC(=O)c1ccccc1 [Butyl benzoate] | 0.872 | 0.958 | 1.1 | 1.1 | 
